Only some compounds are listed: those with a hit (about 8.1% of all), similar ones and a draw of the others.
ELG1 DNA repair: blocks ELG1-dependent DNA repair in HEK293T cells. hit rate 2.3% among 330,000. Potency, µM (doses to about 46.1 µM), actives largely listed as inhibitors. AID 504467. HEK293T ELG1-luciferase reporter, luminescence, 16 h; DNA damage induced by 5-fluorouridine; further: nearly all actives have a fitted effect of over 55% in size
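5-Fluorouridine DNA damage + compound/DMSO, 2,000 cells/well, 16 h, 37 °C/5% CO2. ONE-Glo, 30 min RT, luminescence. Readout = decrease in reporter signal.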
KB-V1 MDR tox: KB-V1 MDR subline cytotoxicity. KB-V1 MDR cells viability, CellTiter-Glo, 72 h. Potency, µM (highest dose often 46.1 µM), actives largely listed as cytotoxic. hit rate 3.4% among 400,000; further: nearly all actives have a fitted effect of over 60% in size
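Cytotoxicity toward P-gp-expressing KB-V1 cells was determined as loss of CellTiter-Glo luminescence after 72 h at 37 degrees C. Compounds were tested in quantitative HTS format across a concentration range, with curves fitted to normalized data.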
SW480 rereplic: induces DNA re-replication in SW480 colon adenocarcinoma cells; SW480 DNA re-replication, Hoechst DNA content imaging, 48 h; Potency, µM (series often up to 46.1 µM), most hits filed as activators; hit rate 1.8% among 340,000; further: nearly all actives have a fitted effect of over 55% in size
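250 cells/well; 23 nL cpd via pin tool; 48 hr, 37 C, 5% CO2; Hoechst 40 min; imager read of total nuclear intensity, ex 405/em 500-530 nm.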
KB-3-1 tox: KB-3-1 parental cell cytotoxicity; AID 1347075; hit rate 1.4% among 400,000; KB-3-1 viability, CellTiter-Glo ATP luminescence, 72 h; Potency, µM (doses to about 46.1 µM), hits mostly cytotoxic; further: nearly all actives have a fitted effect of over 60% in size
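72 h, 37 °C compound treatment of KB-3-1 parental cells; CellTiter-Glo added, 10 min, luminescence read. Data corrected against DMSO-only plates and normalized before curve fitting.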
MCF10A rerep: inducers of DNA re-replication in MCF 10A breast cells. Potency, µM (titrated, usually from 46.1 µM), hits mostly activators. MCF 10A DNA re-replication, Hoechst nuclear intensity, 48 h. hit rate 2.9% among 350,000; further: nearly all actives have a fitted effect of over 50% in size
Numbers stand for hits; 0 = inactive; ? = inconclusive; - = no result shown; [ ] = another dose, or the depositor's remark. The call rests on the fitted dose curve; in most records, active means well fitted curve in the direction sought with a large enough effect; inconclusive means small, poorly fitted or top-dose-only effect, or another doubt; inactive means no such curve, though single readings can be large; an effect the other way counts as inactive or inconclusive.

SMILES	ELG1 DNA repair	KB-V1 MDR tox	SW480 rereplic	KB-3-1 tox	MCF10A rerep
O=[N+]([O-])c1ccc(OC(F)F)c(/C=N/n2cnnc2)c1	0	?	3.26µM	?	0
Cc1ccc2c(c1)C(c1ccccc1)N(C(=O)c1cccc([N+](=O)[O-])c1)CC(=O)N2 (stereo not drawn)	13µM	0	0	0	0
c1ccc(CN2CCN(c3ncnc4c3[nH]c3ccccc34)CC2)cc1	15µM	2.6µM	0	18µM	21µM
COc1ccc(CSc2nncn2C)cc1[N+](=O)[O-]	0	0	0	0	0
Cc1occc1C(=O)N1CCCC(N2CCN(c3cccc(C(F)(F)F)c3)CC2)C1 (stereo not drawn)	0	?	0	0	?
COc1ccc(-c2nc(N)ncc2-c2ccccc2)c(O)c1	0	?	0	0	0
O=C(CCS(=O)(=O)c1nc(-c2cccs2)cc(C(F)(F)F)n1)Nc1ccc(OC(F)(F)F)cc1	-	0	-	0	-
Cc1[nH]c2c(ccc3cccnc32)c1C	14.6µM	0	0	0	0
Cc1ccc(NC(=O)CSCc2cc(=O)n3cc(C)sc3n2)c(C)c1	0	0	0	0	0
COc1ccc(CNC(=O)Cn2ncc3c4ccccc4n(Cc4cccc(Cl)c4)c3c2=O)cc1	-	0	-	0	-
CNC(=O)COC(=O)/C=C/c1cn(-c2ccccc2)nc1-c1ccc2c(c1)OCCO2	?	0	0	0	0
CCOC(=O)c1cnc(-n2nc(C)cc2C)nc1Nc1ccc(OC)cc1	?	0	?	0	0
CCCC12CN3CCN(CC(C3)/C1=N\NC(=O)Nc1ccccc1)C2	0	0	0	0	0
N#C/C(=C\c1cn(Cc2ccccc2F)c2ccccc12)C(=O)NCc1ccco1	0	0	0	0	18µM
Cc1cc(C)n2c(SCC(=O)NCc3ccco3)nnc2n1	0	0	0	0	0
N#CCSc1nc2ccc(N3CCCCC3)cc2c(=O)n1Cc1ccccc1	0	?	21µM	0	16µM
C[C@H](CO)N1C[C@H](C)[C@@H](CN(C)S(=O)(=O)c2ccccc2)Oc2ccc(NS(=O)(=O)c3ccc(F)cc3)cc2C1=O	?	0	0[9.22 µM]	0	0
FC(F)Oc1ccccc1NC(=S)NCc1ccco1	0	0	0	0	0
Cc1ccc(NC(=O)C2CCN(S(=O)(=O)c3c(C)noc3/C=C/c3ccco3)CC2)nc1	14.6µM	?	0	?	?
Cc1cc(Br)ccc1NC(=O)c1ccccc1-c1ccccc1	0	13µM	0	0	0
Cc1ccc(CN(CC(=O)NCc2ccccn2)S(=O)(=O)c2ccccc2)cc1	0	0	0	0	0
CCOC(=O)c1cnc(-n2nc(C)cc2C)nc1Nc1ccccc1OC	0	-	-	-	-
Cc1ccc(Cn2c(C3CCCN3c3nc(-c4cc(Cl)c(N)c(Cl)c4)cs3)nc3cc(C(=O)NCCCO)ccc32)cc1 (stereo not drawn)	-	0	0[9.22 µM]	0	?
O=C(NCCC1=CCCCC1)C(=O)NCC(c1ccco1)N1CCN(c2ccccc2F)CC1 (stereo not drawn)	0	4.1µM	0	0	0
CC1(C)Cc2c(sc3nc(-c4ccccc4)n(N)c(=O)c23)CO1	0	0	0	0	?
SMILES	ELG1 DNA repair	KB-V1 MDR tox	SW480 rereplic	KB-3-1 tox	MCF10A rerep
CNC(=O)CC12CC3CC(CC(C3)C1)C2	?	0	0	0	0
Cc1ccc(NC(=O)c2cc(-c3ccccc3)nn2-c2ccccc2)cc1	?	21µM	0	?	21µM
C[C@]12c3[nH]c4ccc(Cl)cc4c3CCN1C(=O)[C@@H](CC(=O)NCCc1ccccn1)C[C@@H]2C(=O)N1CCCCC1	7.3µM	0	0	0	?
O=C(NCc1ccco1)C1CC(c2ccc(Cl)c(Cl)c2)=NO1 (stereo not drawn)	0	0	0	0	?
CCC(=O)N1c2ccc(S(=O)(=O)N(CCO)Cc3ccccc3)cc2CC1C (stereo not drawn)	?	0	0	0	0
Cc1cc(=O)[nH]c(NN=Cc2cc(Br)ccc2O)n1	-	0.58µM	?	?	?
CC(Oc1cc(Cl)ccc1Cl)C(=O)N/N=C\c1ccnn1C (stereo not drawn)	0	18µM	0	0	0
COc1ccc(-c2cn[nH]c2-c2ccc(OCC(=O)NN)cc2O)cc1OC	0	0	0	0	0

High-throughput results (PubChem BioAssay)
